Data on 55 molecules can be found in PubChem BioAssay AID720509 (The Scripps Research Institute Molecular Screening Center, 2013).

About 760 (0.21%) of roughly 370,000 compounds were called active. Many of the other results were omitted from the sample, so actives are more common in it than they were. Values without a mark were called inactive.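 The calls were made as follows: active = inhibition above a per-campaign cutoff: mean of compounds within control limits plus 3 SD (cut at about 15% in these data); inactive = the rest.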

In the experiment the target is Fibrinogen beta chain (Homo sapiens) (UniProt P02675). The experiment in a line: small molecules displacing Tn6 from DD(E) complex – biochemical, fluorescence polarization, human fibrin, Tn6 probe, primary screen (AID 720509).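 Also: 0% = median of all compound wells on the plate and 100% = blocking peptide control.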 The conditions noted are these: Fibrin DD(E) TRITC-Tn6 fluorescence polarization displacement; at 8.3 µM; active compounds read high.
Sequence of Fibrinogen beta chain (Homo sapiens) (P02675 whole entry, looked up): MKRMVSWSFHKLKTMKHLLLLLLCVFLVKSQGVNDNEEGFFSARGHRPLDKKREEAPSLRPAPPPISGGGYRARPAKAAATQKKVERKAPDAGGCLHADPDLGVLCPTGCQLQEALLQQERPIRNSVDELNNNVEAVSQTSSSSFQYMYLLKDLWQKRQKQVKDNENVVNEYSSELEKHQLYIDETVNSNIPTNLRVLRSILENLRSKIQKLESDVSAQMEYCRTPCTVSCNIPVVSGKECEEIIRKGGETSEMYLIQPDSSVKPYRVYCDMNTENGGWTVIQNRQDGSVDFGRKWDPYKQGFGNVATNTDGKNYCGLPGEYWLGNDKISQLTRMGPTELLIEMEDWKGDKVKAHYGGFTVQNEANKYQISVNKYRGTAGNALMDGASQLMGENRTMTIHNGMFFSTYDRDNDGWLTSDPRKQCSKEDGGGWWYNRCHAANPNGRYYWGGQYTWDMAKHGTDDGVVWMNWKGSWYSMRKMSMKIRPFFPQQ
In general, inhibition refers to the change of the read-out against control, counted positive when it falls. Regarding `Cc1cc([N+](=O)[O-])nn1Cc1ccc(F)cc1`, the inhibition is -0.46%.

`CN(CC(=O)Nc1ccccc1Cl)C(=O)c1ccccc1SCC(=O)N1CCCC1`: the inhibition was -6.29%.

For `C[C@@H](C(=O)N1CCNCC1)n1cc(CCC(=O)O)nn1`, the inhibition is -0.49%.

For `CCC1CCCCN1S(=O)(=O)Cc1ccccc1Cl` (stereo not given), the inhibition was -7.39%.

As to `COC(=O)C1CN(Cc2cn(Cc3ccc(F)cc3)nn2)CCS(=O)(=O)N1Cc1ccc(Cl)cc1` (stereo not given), the inhibition is 10.6%.

Consider `O=C(NCc1ccccc1Cl)C1CCN(c2ncnc3c2nc2n3CCCCC2)CC1`, for which the inhibition was -4.73%.

Take `COCCNc1nc2nonc2nc1N(C)Cc1ccc(C)cc1`: the inhibition is -1.67%.

On to `O=C(Nc1ccc(N2CCOCC2)cc1)c1cccc2c(-c3ccc(F)c(F)c3)coc12`, for which the inhibition was -1.54%.

As to `O=C(COc1ccc(Cl)cc1)NCCSc1ccccc1`, the inhibition is -0.51%.

In the case of `CCCCNC(=O)Nc1c(C)cc(SC#N)cc1C`, the inhibition was -1.9%.

Consider `O=C(NNc1cc(Cl)cc(Cl)c1)c1c(F)cccc1Cl`, for which the inhibition is 1.43%.

Regarding `COCC(C)n1c(C)cc(C(=O)COc2ccc(C)nc2[N+](=O)[O-])c1C` (stereo not given), the inhibition is 2.28%.

As for `Cc1sc2ncn(CC(=O)NCCCC(=O)N(C)Cc3ccccc3)c(=O)c2c1C`, the inhibition was 6.86%.

For `CC(C)Cc1ccc(S(=O)(=O)N2CCN(C(=O)c3ccco3)CC2)cc1`, the inhibition was 0.21%.

As for `CCCNC(=O)c1cc(C2CCCN(C(=O)c3ccc4c(c3)CCO4)C2)on1` (stereo not given), the inhibition was 2.19%.

Take `CCOc1ccc(C(=O)Nc2cccc(-c3ccc4nncn4n3)c2)cc1`: the inhibition was 12.2%.

On to `CC(=O)N1CCCN(C2=Nc3ccccc3Sc3ccccc32)CC1`, for which the inhibition was -3.1%.

Consider `O=C(Cc1c(Cl)cccc1Cl)NC1CC1`, for which the inhibition is 6.01%.

Regarding `N#CC1=C(N)Oc2c(sc3ccccc23)C1c1ccco1` (stereo not given), the inhibition is 3.91%.

As to `CCc1nc2ccccc2c(C(=O)OC2CCCCC2=O)c1C` (stereo not given), the inhibition was -0.37%.

As to `COc1ccc(N2C(=O)NC(NS(=O)(=O)c3ccc(Cl)cc3)(C(F)(F)F)C2=O)cc1` (stereo not given), the inhibition was 16.5% (active).

As for `CC(C)Oc1cc(F)ccc1-c1cc(C(=O)Nc2cccc(Cl)c2)[nH]n1`, the inhibition is -6.05%.

With `Oc1c(Cl)cc(Cl)c(Cl)c1Cc1c(O)c(Cl)cc(Cl)c1Cl`, the inhibition was -7.14%.

In the case of `Cc1nnsc1C(=O)NCc1c(F)cccc1Cl`, the inhibition is 2.62%.

As to `COc1ccc(-c2c(-c3cc(OC)cc(OC)c3)n(C)c3ccc(-c4ccn[nH]4)cc23)cc1`, the inhibition is 7.03%.

Turning to `CC[C@@H]1CC2=C(C(=O)OC(C)(C)O2)[C@@H](CC)O1`, the inhibition was -4.34%.

For `O=S(=O)(NCC1CN(S(=O)(=O)c2ccc3c(c2)OCCO3)C1)c1c(F)cccc1F`, the inhibition was 0.97%.

Take `C[C@H](CO)N1C[C@H](C)[C@@H](CN(C)Cc2ccc(-c3ccccc3)cc2)Oc2ccc(NC(=O)Cn3cnnn3)cc2C1=O`: the inhibition was 4.05%.

In the case of `O=C(NCCNc1ccccc1[N+](=O)[O-])c1ccccc1F`, the inhibition is 16.1% (active).

Take `CC1CN(S(=O)(=O)c2cccc(C(F)(F)F)c2)CN1C(=O)N1CCOCC1` (stereo not given): the inhibition was -4.35%.

As for `CCOCCCNC(=O)c1c[nH]c2cc(C)ccc2c1=O`, the inhibition was -0.35%.

Regarding `COc1ccc(C(=O)OCc2cc(=O)n3ccsc3n2)cc1F`, the inhibition was -0.34%.

Take `CONc1nc2nonc2nc1NOC`: the inhibition was 15.3% (active).

With `O=C(OCCOc1ccccc1Cl)c1cc(S(=O)(=O)N2CCCCC2)ccc1N1CCOCC1`, the inhibition was -7.85%.

Consider `Cc1cc2cc(CNC(=O)c3ccc(S(=O)(=O)N4CCOCC4)cc3)ccc2[nH]1`, for which the inhibition was 16% (active).

`O=C(c1ccc2c(c1)N(Cc1ccc(F)cc1)C(=O)CS2)N1CCOCC1`: the inhibition was -0.8%.

On to `C=CC(COCc1ccccc1)N(CC(=O)OC)S(=O)(=O)c1cc(Br)ccc1OC` (stereo not given), for which the inhibition is -3.84%.

Turning to `CC(C)CN1CC(C)C(=O)N(c2ccccc2)C1=S` (stereo not given), the inhibition was 11.7%.

On to `C[C@H]([C@@H](O)[C@@H](O)[C@@H](C)C(C)(C)C)[C@H]1CC[C@H]2C3CC[C@H]4C[C@H](OS(=O)(=O)O)[C@@H](OS(=O)(=O)O)C[C@]4(C)[C@H]3CC[C@]12C` (stereo not given in full), for which the inhibition was 3.35%.

Regarding `O=C(NC1CCCCC1)c1ccc(CNc2c(N3CCOCC3)c(=O)c2=O)cc1`, the inhibition was -6.33%.

As for `COc1cc(C(=S)N2CCOCC2)cc(OC)c1OC(=O)c1cc([N+](=O)[O-])c(C)c([N+](=O)[O-])c1`, the inhibition is -2.56%.

For the molecule `Cc1nc2nc3c(cn2n1)C(=O)CC(c1ccccc1)C3` (stereo not given), the inhibition is 4.63%.

For `COc1ccc(CC(=O)Nc2c3c(nn2-c2cccc(Cl)c2)CS(=O)C3)cc1` (stereo not given), the inhibition is -10.3%.

As for `CCC1C(=O)NCCN1C(=O)c1ccc2nc(Cc3ccc(OC)cc3)oc2c1` (stereo not given), the inhibition is 15.8% (active).

`N#Cc1ccc(COC(=O)Cn2nnc(-c3ccccc3)n2)cc1`: the inhibition is 0.38%.

For `CCOC(=O)N1CCN(S(=O)(=O)c2ccc(-n3cnnn3)cc2)CC1`, the inhibition was 7.12%.

Regarding `N#CC(=C1SC=CS1)c1nc(-c2ccccc2)cs1`, the inhibition is 4.25%.

With `COc1ccc(N(CC(=O)NC2CCCCC2)S(=O)(=O)c2c(C)[nH]c(=O)[nH]c2=O)cc1`, the inhibition was 6%.

Regarding `C=C(C)CSc1nnc(-c2ccc(C)cc2)n1N`, the inhibition is 2.43%.

Consider `Cc1cc(NS(=O)(=O)c2ccc(NC(=O)CSc3nnc(-c4ccc(C(C)(C)C)cc4)n3Cc3ccco3)cc2)nc(C)n1`, for which the inhibition was 6.53%.

With `CCCCNC(=O)OC1CC2CC1[C@H]1CCCCN1C2=O` (stereo not given in full), the inhibition was -8.63%.

In the case of `COc1ccc(C(=O)C2CCCN(S(=O)(=O)c3cccc(C)c3)C2)c(C)c1` (stereo not given), the inhibition was -7.45%.

Regarding `CCc1cc(-c2nnc(SCC(=O)NC3CC3)n2C)cs1`, the inhibition is 18.6% (active).

As to `CCn1nnc2cc(C(=O)Nc3ccc(C(=O)OC(C)C)cc3)ccc21`, the inhibition was -3.39%.

Regarding `CC(CNS(=O)(=O)c1ccc(Br)cc1)CN(C)C` (stereo not given), the inhibition was -0.63%.
